# Measured values from PubChem BioAssay.
# The source made the active and inactive calls. Rule as the data show it: active = fold change permeability below about 0.7 or above about 1.3; inactive = in between.
# Experiment: modulators of brain endothelial barrier permeability, primary screen, cell-based, FITC-avidin fluorescence, HTS (AID 1963498); also: test concentration not given here
# Details: actives lie on both sides
row,SMILES,fold change permeability
1,CC(C)CN(C[C@@H](O)[C@H](Cc1ccccc1)NC(=O)O[C@H]1CO[C@H]2OCC[C@H]21)S(=O)(=O)c1ccc(N)cc1,1.4 (active)
2,Cc1cc(C)c(/C=C2\C(=O)Nc3ccccc32)[nH]1,23.2 (active)
3,CN(C)C(=O)/N=N/C(=O)N(C)C,1 (inactive)
4,Nc1ncnc2c1nc(Sc1ccc(Cl)cc1)n2C1OC2COP(=O)(O)O[C@@H]2[C@@H]1O (stereo not given in full),0.9 (inactive)
5,O=C(O)Cn1c(C(=O)Nc2nc(-c3ccccc3Cl)cs2)cc2ccccc21,1.3 (active)
6,C=CCN1CCc2c(cc(O)c(O)c2Cl)C(c2ccccc2)C1 (stereo not given),1 (inactive)
7,CC(C)c1cc(/C=C(\C#N)C(=O)NCCCc2ccccc2)cc(C(C)C)c1O,0.8 (inactive)
8,O=C1c2ccccc2-c2n[nH]c3cccc1c23,1.5 (active)
9,O=C(O)CNC(=O)C(CS)Cc1ccccc1 (stereo not given),0.6 (active)
10,O=C(O)c1ccc(-c2ccc(/C=C3\SC(=S)N(Cc4ccccc4)C3=O)o2)cc1,2 (active)
11,O=C(c1ccoc1)N1CCN(c2cc(-c3ccco3)nc3cc(-c4ccccc4)nn23)CC1,1.2 (inactive)
12,CCCCN(Cc1ccccc1)C(=O)c1ccc(S(=O)(=O)Nc2ccccc2)cc1,1.8 (active)
13,OC[C@H]1O[C@@H](n2cnc3c(N[C@H]4CCC[C@@H]4O)ncnc32)[C@H](O)[C@@H]1O,1 (inactive)
14,C1CCc2nnnn2CC1,1.3 (active)
15,CC(=O)c1ccc2c(c1)N(CCCN(C)C)c1ccccc1S2,1.6 (active)
16,N#CC(C#N)=C(N)/C(C#N)=C/c1ccc(O)cc1,0.7 (active)
17,CN(C)CCC(c1ccc(Cl)cc1)c1ccccn1 (stereo not given),1.1 (inactive)
18,Cc1nc2c(OCc3ccccc3)cccn2c1CC#N,0.9 (inactive)
19,OC[C@H]1O[C@@H](n2cnc3c(NC4CCCCC4)ncnc32)[C@H](O)[C@@H]1O,1.2 (inactive)
20,OC(CCN1CCCCC1)(c1ccccc1)C1CC2C=CC1C2 (stereo not given),1.1 (inactive)

row,SMILES,fold change permeability
1,COc1ccccc1CNCCCCCCNCCCCCCCCNCCCCCCNCc1ccccc1OC,0.8 (inactive)
2,CCC(=O)c1ccc2c(c1)N(CCCN(C)C)c1ccccc1S2,1.1 (inactive)
3,Cc1ccc(=O)n(-c2ccccc2)c1,1 (inactive)
4,CN1C(=O)CC[C@H]1c1cccnc1,0.9 (inactive)
5,O=C1NC(=O)C(Cc2ccc3cc(OCc4ccccc4F)ccc3c2)S1 (stereo not given),1.3 (active)
6,O=c1cc(-c2ccccc2)oc2c(O)c(O)ccc12,1.5 (active)
7,Cc1nc2c([nH]1)c(=O)n(C)c(=O)n2Cc1ccco1,0.7 (active)
8,O=C(O)CCc1ccc(NCc2cccc(Oc3ccccc3)c2)cc1,0.7 (active)
9,c1ccc(CN2CCC3(CCCc4ccccc43)CC2)cc1,1.6 (active)
10,Nc1ncnc2c1ncn2C1CCCO1 (stereo not given),1 (inactive)
11,CC(CN1c2ccccc2Sc2ccccc21)N(C)C (stereo not given),1.2 (inactive)
12,CN(C)CCCC1(c2ccc(F)cc2)OCc2cc(C#N)ccc21 (stereo not given),0.9 (inactive)
13,CC(=O)/C(C)=N/O,1 (inactive)
14,O=C(Nc1ccc(Oc2ccc(Cl)cn2)c(Cl)c1)c1ccccn1,1.5 (active)
15,CCc1ccc2c(-c3cccc(Cl)c3)nc(=O)n(CC)c2n1,1.5 (active)
16,COC(=O)C1=C(C)NC(C)=C(C(=O)O[C@@H]2CCCN(Cc3ccccc3)C2)[C@@H]1c1cccc([N+](=O)[O-])c1,1.4 (active)
17,CCCCCC[C@@H]([C@@H](C)O)n1cnc2c(N)ncnc21,0.7 (active)
18,N[C@@H](Cc1c[nH]c2ccccc12)C(=O)O,1.3 (active)
19,Cc1ccccc1N1CCN(CCc2nnc3n2CCCC3)CC1,0.9 (inactive)
20,O=C1CCC(c2ccc(-n3ccnc3)cc2)=NN1,1.1 (inactive)
